The source made the active and inactive calls. The call rests on the fitted dose curve.
Experiment: qHTS drug screen for cell cycle checkpoint inhibitors in PARPi-resistant BRCA-mutant ovarian cancer cell lines. (AID 1963452)
Settings: PEO1/OlaR viability, CellTiter-Glo luminescence, 96 h; for Z-AUC: stronger effect = lower value
Description: Women's Malignancies Branch, Center for Cancer Research (CCR),
National Cancer Institute (NCI), National Institutes of Health (NIH), Bethesda, MD
Poly (ADP-ribose) polymerase inhibitors (PARPis) have changed the treatment paradigm in breast cancer gene (BRCA) - mutant high-grade serous ovarian carcinoma (HGSC). However, most patients eventually develop resistance to PARPis, highlighting an unmet need for improved therapeutic strategies. Using high-throughput drug screens, we identified ataxia telangiectasia and rad3-related protein/checkpoint kinase 1 (CHK1) pathway inhibitors as cytotoxic and further validated the activity of the CHK1 inhibitor (CHK1i) prexasertib in PARPi-sensitive and -resistant BRCA-mutant HGSC cells and xenograft mouse models. CHK1i monotherapy induced DNA damage, apoptosis, and tumor size reduction. We then conducted a phase 2 study (NCT02203513) of prexasertib in patients with BRCA-mutant HGSC. The treatment was well tolerated but yielded an objective response rate of 6% (1 of 17; one partial response) in patients with previous PARPi treatment. […] BRCA reversion mutation in previously PARPi-treated BRCA-mutant patients was not associated with resistance to CHK1i.
Among others, 1082 oncology drugs, both approved and investigational, were prioritized based on their status in clinical trial development. […] Drugs with average Z-AUC values less than -1.0 in all three cell lines were classified as "hits" resulting in 151 oncology drug hits. The screen also confirmed cross-resistance between olaparib and other PARPis (rucaparib, niraparib, and talazoparib) in PARPi-resistant PEO1/OlaR and PEO4.
[1] G. L. Lin, K. M. Wilson, M. Ceribelli, B. Z. Stanton, P. J. Woo, S. Kreimer, E. Y. Qin, X. Zhang, J. Lennon, S. Nagaraja, P. J. Morris, M. Quezada, S. M. Gillespie, D. Y. Duveau, A. M. Michalowski, P. Shinn, R. Guha, M. Ferrer, C. Klumpp-Thomas, S. Michael, C. McKnight, P. Minhas, Z. Itkin, E. H. Raabe, L. Chen, R. Ghanem, A. C. Geraghty, L. Ni, K. I. Andreasson, N. A. Vitanza, K. E.Warren, C. J. Thomas, M. Monje, Therapeutic strategies for diffuse midline glioma from high-throughput combination drug screening. Sci. Transl. Med. 11, (2019).
[2] T. M. Yamamoto, A. McMellen, Z. L. Watson, J. Aguilera, R. Ferguson, E. Nurmemmedov, T. Thakar, G. L. Moldovan, H. Kim, D. M. Cittelly, A. M. Joglar, E. P. Brennecke, H. Wilson, K. Behbakht, M. J. Sikora, B. G. Bitler, Activation of Wnt signaling promotes olaparib resistant ovarian cancer. Mol. Carcinog. 58, 1770 - 1782 (2019).
PROTOCOL TABLE (as described by Inglese J, Shamu CE and Guy RK. 2007)
SEQUENCE No. (e.g., 1, 2, 3, etc.); […] (e.g., Cells, Incubation, Reagent, etc.); VALUE; DESCRIPTION.
1; Compounds; 20nL; 1536-well white tissue culture-treated plates.
2; Cells; 5 uL; PEO1, PEO4, and PEO1/OlaR cells at 600 cells per well.
3; Incubation; 96 hr; 37C, 95% humidity, 5% CO2.
4; Reagent; 3 uL; CellTiter-Glo (Promega).
5; Incubation; 15 min; room temperature.
6; Detection; Luminescence, PHERAstar (BMG Labtech) plate reader.
NOTES (numbers refer to Sequence numbers above)
1. MIPE 5.0 compounds were acoustically dispensed by Echo Acoustic Liquid Handler (Beckman Coulter Life Sciences). Each compound was plated at an 11-point concentration range with 1:3 dilution. Bortezomib, a proteasome inhibitor (final concentration, 20 uM), was used as a positive.
2. PEO1, PEO4, and PEO1/OlaR were trypsinized and dispensed in 5 uLof growth medium using a Multidrop Combi dispenser at a density of 600 cells per well to allow compounds to be present during the exponential growth phase.
3. Plates were incubated for 96 hours at standard incubator conditions and covered by a stainless steel gasketed lid to prevent evaporation.
4. Three microliters of CellTiter-Glo (Promega) were added to each well.
5. Plates were incubated at room temperature for 15 min with a stainless-steel lid in place.
6. Luminescence readings were taken using PHERAstar (BMG Labtech). […]

[1] = measured here: PEO1 parental Z-AUC
Potency means the concentration at half of the fitted maximal effect.

SMILES	Potency	Z-AUC [1]	Z-AUC (measured here: PEO4 Z-AUC)	Z-AUC
CC(C)C[C@H](NC(=O)[C@H](Cc1ccccc1)NC(=O)c1cnccn1)B(O)O	9.8 nM (active)	-3.19	-2.39	–
CCOC(=O)C(C)Oc1cccc2c(=O)n(CC(=O)Nc3ccc4c(c3)OCCO4)ccc12 (configuration not stated)	–	0.435	0.282	0.881 (inactive)
CC1=C(C)C(=O)C(C(CCCCCC(=O)O)c2ccccc2)=C(C)C1=O (configuration not stated)	–	0.192	0.237	0.121 (inactive)
CCOC(=O)C1=C[C@@H](OC(CC)CC)[C@H](NC(C)=O)[C@@H](N)C1	–	0.666	0.833	0.109 (inactive)
COCCCOc1ccnc(CS(=O)c2nc3ccccc3[nH]2)c1C (configuration not stated)	–	-0.578	-0.176	-0.249 (inactive)
Clc1ccc(C(Cn2ccnc2)OCc2ccc(Sc3ccccc3)cc2)c(Cl)c1 (configuration not stated)	–	-0.535	-0.326	-1.08 (inactive)
COCCCN1CCC(NC(=O)c2cc(Cl)c(N)c3c2OCC3)CC1	–	1.56	1.58	1.78 (inactive)
CC1(C)CCC(C)(C)c2cc(NC(=O)c3ccc(C(=O)O)cc3)ccc21	–	0.445	-0.341	0.358 (inactive)
CC(=O)NC[C@H]1CN(c2ccc(N3CCOCC3)c(F)c2)C(=O)O1	–	-0.362	-0.619	-0.303 (inactive)
COc1cc2c(N3CCN(C(=O)Nc4ccc(OC(C)C)cc4)CC3)ncnc2cc1OCCCN1CCCCC1	–	0.804	1.1	1.04 (inactive)
Nc1ncn([C@H]2C[C@H](O)[C@@H](CO)O2)c(=O)n1	–	-0.11	-0.207	1.63 (inactive)
O=C(NCCO[N+](=O)[O-])c1cccnc1	–	-0.487	-0.272	-0.64 (inactive)
COc1ccc(C2(C#N)CCC(C(=O)O)CC2)cc1OC1CCCC1 (configuration not stated)	–	1.47	0.858	0.982 (inactive)
O=C(NC(Cc1cc(=O)[nH]c2ccccc12)C(=O)O)c1ccc(Cl)cc1 (configuration not stated)	–	0.872	1.04	-0.00865 (inactive)

From PubChem BioAssay (NCATS)
